Reference: PubChem BioAssay (NCI)
This is part of a sample that, as a whole, favours compounds with a hit. Of some 83,000 tested, about 20% had one in any assay.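 Method: cells in 96-well plates; compound added at one concentration; 48 h incubation; percent growth measured; values under 10 scored active.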 Values without a mark were called inactive. Calls of active or inactive are those of the source.

Assays:
Assay in all cases: NCI-60 one-dose screen, 48 h (100 = growth as untreated, 0 = no growth, -100 = all killed)
Conditions in all cases: 10 µM unless noted
SR leukemia = system: SR leukemia
RPMI-8226 leukemia = system: RPMI-8226 leukemia
OVCAR-8 ovarian = system: OVCAR-8 ovarian
OVCAR-5 ovarian = system: OVCAR-5 ovarian
OVCAR-4 ovarian = system: OVCAR-4 ovarian
SK-OV-3 ovarian = system: SK-OV-3 ovarian
IGROV1 ovarian = system: IGROV1 ovarian
OVCAR-3 ovarian = system: OVCAR-3 ovarian
HS 578T breast = system: HS 578T breast
NCI/ADR-RES ovarian = system: NCI/ADR-RES ovarian
T-47D breast = system: T-47D breast
BT-549 breast = system: BT-549 breast
MDA-MB-435 melanoma = system: MDA-MB-435 melanoma
SW-620 colon = system: SW-620 colon
MCF7 breast = system: MCF7 breast
HCT-116 colon = system: HCT-116 colon
HCC-2998 colon = system: HCC-2998 colon
KM12 colon = system: KM12 colon

| Compound | growth (SR leukemia) | growth (RPMI-8226 leukemia) | growth (OVCAR-8 ovarian) | growth (OVCAR-5 ovarian) | growth (OVCAR-4 ovarian) | growth (SK-OV-3 ovarian) | growth (IGROV1 ovarian) | growth (OVCAR-3 ovarian) | growth (HS 578T breast) | growth (NCI/ADR-RES ovarian) | growth (T-47D breast) | growth (BT-549 breast) | growth (MDA-MB-435 melanoma) | growth (SW-620 colon) | growth (MCF7 breast) | growth (HCT-116 colon) | growth (HCC-2998 colon) | growth (KM12 colon) |
| --- | --- | --- | --- | --- | --- | --- | --- | --- | --- | --- | --- | --- | --- | --- | --- | --- | --- | --- |
| COc1cccc(/C=C2/C(=O)N(Cc3ccco3)SC2=S)c1OC | -0.493% (active) | 74.2% | 81.1% | 103% | 102% | 97.8% | 104% | 110% | 109% | 103% | 81.2% | 89.7% | 84.6% | 98.4% | 47.3% | 86.4% | 108% | 92.2% |
| CN1CCN(Cc2ccc(NC(=O)c3[nH]ncc3Nc3ncnc4[nH]ccc34)cc2)CC1 | -17% (active) | -10.4% (active) | 6.62% (active) | 11.6% | -21.7% (active) | 18.5% | 16.4% | -57.6% (active) | -3.22% (active) | 71.2% | 21.7% | -76.2% (active) | 8.18% (active) | 5.63% (active) | 9.25% (active) | 2.81% (active) | -14.2% (active) | 3.42% (active) |
| CN1CCCCC1CCN1c2ccccc2Sc2ccc(Cl)cc21 (stereo unspecified) | -22.5% (active) | 56.5% | 63% | 91.8% | 57.1% | 59.1% | 45.5% | 81.6% | 72.5% | 72.9% | 71.1% | 73.8% | 27% | 73.4% | 21.6% | 30.6% | 61.1% | 60% |
| C=C1CCC2C3(C)COC(c4ccccc4Br)OC3CCC2(C)C1C/C=C1/C(=O)OCC1OC(C)=O (stereo unspecified) | -40.9% (active) | -47% (active) | -36.2% (active) | -38.3% (active) | -62.2% (active) | 52.7% | -9.12% (active) | -88.8% (active) | -30.9% (active) | -3.45% (active) | -68.9% (active) | -74.2% (active) | -38.6% (active) | -73.1% (active) | -68.9% (active) | -91% (active) | 55.4% | -56.7% (active) |
| CCOC(=O)c1c2c(n3ccc(NC(=O)CCN4CCOCC4)cc13)C(=O)c1ncccc1C2=O | -2.96% (active) | 31.8% | 48% | 88.9% | 37% | 36.6% | 31.3% | 4.63% (active) | 52% | 40.5% | 32.6% | 58.3% | 19.4% | 37.2% | -31.7% (active) | 21.8% | 42.5% | 46.2% |
| NS(=O)(=O)c1ccc(Nc2nc3n[nH]c(Nc4ccccc4)c3c(=O)[nH]2)cc1 | 94.1% | 107% | 100% | 111% | 105% | 84.4% | 102% | 106% | 103% | 99.7% | 87.3% | 99.1% | 103% | 104% | 98.5% | 112% | 112% | 100% |
| Clc1nc(Cl)c2c3c(sc2n1)CCCC3 | -36.4% (active) | 1.89% (active) | 39.8% | 96.5% | 44.1% | 107% | 38.4% | -35.9% (active) | 76.2% | 99.7% | 38.4% | 13.3% | 49.3% | 34.3% | 30.7% | 12.5% | 97.6% | 74.2% |
| CCCCCCCCCCCCCC(=O)C(C)N (stereo unspecified) | -2.57% (active) | 31.9% | 89.9% | 68.7% | 14.3% | 72.5% | 53.2% | 73.6% | 70.6% | 75.8% | -30.2% (active) | 66.9% | 78.5% | 80.4% | 34% | 59.2% | 55.1% | 22.1% |
| CC(C)n1cc2c(N)ncnc2n1 | 97.5% | 107% | 108% | 109% | 95.5% | 106% | 107% | 104% | 105% | 107% | 93.9% | 101% | 98.6% | 110% | 102% | 102% | 122% | 111% |
| O=C([C@@H](COCc1ccccc1)N1C(=O)[C@@H](N2C(=O)OC[C@@H]2c2ccccc2)[C@H]1/C=C/c1ccccc1)N1CCC(CCN2CCCCC2)CC1 | 30.9% | 65.2% | 98.6% | 102% | 86.8% | 86.6% | 84.1% | 91.5% | 90.8% | 95.4% | 77.2% | 90% | 97.7% | 98% | 74.9% | 83.1% | 84% | 97.1% |
| Cc1ccc(Nc2nc(N)nc(Nc3ccc4ccccc4c3)n2)cc1 | 26.8% | 48.2% | 47.7% | 79.9% | 74.7% | 58.4% | 51.4% | 8.67% (active) | 47% | 30.6% | 36.2% | 48.1% | 16.6% | 23.5% | 29.6% | 21.8% | 77.5% | 25.1% |
| CC[C@]12C=CCN3CC[C@@]4(c5ccc(OC)cc5N(C)[C@H]4[C@@](O)(C(=O)OC)[C@@H]1OC(=O)CCC(=O)N[C@@H](Cc1c[nH]c4ccccc14)C(=O)OC)[C@@H]32 | -43.1% (active) | -33.4% (active) | 93.9% | 90.8% | 89.9% | 100% | 101% | 86.4% | 79.4% | 105% | 67.8% | 115% | 95.3% | 96.4% | 90% | 100% | 70.6% | 106% |
| COc1ccccc1/C=C(/C(=O)c1ccccc1)c1ccccc1 | 94.7% | 96.9% | 87.7% | 128% | 94.2% | 103% | 96.7% | 102% | 100% | 92.1% | 103% | 92.4% | 107% | 101% | 110% | 83.5% | 107% | 98.1% |
| c1ccc2sc(SCCCn3ccnc3)nc2c1 | 87.9% | 79% | 88.2% | 118% | 93.2% | 90.2% | 103% | 86.4% | 102% | 94.2% | 75.5% | 96.8% | 97.6% | 97.4% | 88.1% | 92.5% | 94.1% | 97.8% |
| C#Cc1nc2ccccc2c(=O)[nH]1 | 2.53% (active) | -22.2% (active) | -31.3% (active) | -44.7% (active) | -74.4% (active) | 49.6% | -66.2% (active) | -82.3% (active) | -4.79% (active) | -2.94% (active) | -30.6% (active) | -61.2% (active) | -58.2% (active) | -63.7% (active) | -25% (active) | -64.2% (active) | -41.1% (active) | -65.7% (active) |
| O=C1Nc2ccccc2C12CC(c1ccccc1)=NN2 (stereo unspecified) | -7.86% (active) | 47.3% | 70.5% | 83.8% | 77.2% | 59.4% | 43% | 39.6% | 87.9% | 41.5% | 60% | 64.4% | -24.9% (active) | 27.7% | 19.1% | 29.4% | 75.6% | 43.3% |
| COc1cccc2c1C(=O)c1c(O)c3c(c(O)c1C2=O)C[C@@](O)(/C(C)=N/NC(=O)c1ccc(Cl)cc1)C[C@@H]3OC1CC(N)C(O)C(C)O1 (stereo partly specified) | -34.1% (active) | -28.7% (active) | -49.9% (active) | 13.9% | -9.91% (active) | 5.07% (active) | -21.8% (active) | -28.5% (active) | -28.4% (active) | 47.8% | -11.6% (active) | -45.3% (active) | -87.3% (active) | -36.6% (active) | -13.8% (active) | 7.54% (active) | -45% (active) | -26.2% (active) |
